Assay results as given in PubChem BioAssay.
Unmarked numbers belong to inactive results. For some of these results: Entries with a potency or affinity are not part of this list. Active and inactive are the calls of the source. Unless noted, how the calls were made is not given here.

Legend:
[1] = antimalarial activity against Dd2 strain (AID 2302;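 active means growth inhibition above 50% at the single 2 µM test dose, taken to imply half-maximal potency below 2 µM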;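 further: 0% = DMSO untreated growth and 100% = chloroquine plus artemisinin killed control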); settings: P. falciparum Dd2 in RBCs, LDH growth readout, 72 h; at 2 µM; active compounds read high
[2] = human hepatoma cell viability loss – ATP luminescence, cytotoxicity control for P. falciparum antimalarial project, primary screen (AID 2303;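 active means inhibition above 50%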;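 further: 0% = DMSO wells and 100% = digitonin-killed cells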); settings: HepG2 viability, 24-48 h, at 10 µM, active compounds read high
[3] = biological target: L-lactate dehydrogenase (Plasmodium falciparum (isolate CDC / Honduras)) (UniProt Q27743); experiment: PfLDH activity inhibition – cell lysate, 3D7 strain, counter-screen for P. falciparum growth inhibition project (AID 2304);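 further: 0% = vehicle and 100% = reference inhibitor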; settings: P. falciparum 3D7 crude extract, LDH APAD/NBT absorbance; at 2 µM; active compounds read high
L-lactate dehydrogenase (Plasmodium falciparum (isolate CDC / Honduras)), sequence (Q27743 whole entry, looked up): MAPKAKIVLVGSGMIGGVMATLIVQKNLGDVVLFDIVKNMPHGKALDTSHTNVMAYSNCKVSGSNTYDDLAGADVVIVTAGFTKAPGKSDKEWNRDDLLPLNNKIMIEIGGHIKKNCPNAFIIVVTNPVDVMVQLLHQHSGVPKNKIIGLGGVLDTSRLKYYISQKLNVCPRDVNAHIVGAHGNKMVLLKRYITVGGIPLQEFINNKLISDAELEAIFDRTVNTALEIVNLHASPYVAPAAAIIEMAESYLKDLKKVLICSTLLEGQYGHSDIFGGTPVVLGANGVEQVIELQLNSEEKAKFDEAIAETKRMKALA

[4] = inhibition of 3D7 malaria parasite growth – strain 3D7 (AID 2306);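 further: 0% = DMSO wells and 100% = chloroquine plus artemisinin control wells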; settings: P. falciparum 3D7 erythrocytic growth, LDH absorbance, 72 h; at 2 µM; active compounds read high
[5] = biological target: Calcium-dependent protein kinase 1 (Plasmodium falciparum (isolate 3D7)) (UniProt P62344); experiment: PfCDPK1 kinase inhibitors, biochemical, TCAMS library (AID 1159585; cut-off not given, nearly all actives have IC50 up to about 0.98 µM;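 further: inhibitors leave more ATP so luminescence rises with inhibition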); settings: recombinant PfCDPK1, Kinase-Glo ATP depletion luminescence
Calcium-dependent protein kinase 1 (Plasmodium falciparum (isolate 3D7)), sequence (P62344 whole entry, looked up): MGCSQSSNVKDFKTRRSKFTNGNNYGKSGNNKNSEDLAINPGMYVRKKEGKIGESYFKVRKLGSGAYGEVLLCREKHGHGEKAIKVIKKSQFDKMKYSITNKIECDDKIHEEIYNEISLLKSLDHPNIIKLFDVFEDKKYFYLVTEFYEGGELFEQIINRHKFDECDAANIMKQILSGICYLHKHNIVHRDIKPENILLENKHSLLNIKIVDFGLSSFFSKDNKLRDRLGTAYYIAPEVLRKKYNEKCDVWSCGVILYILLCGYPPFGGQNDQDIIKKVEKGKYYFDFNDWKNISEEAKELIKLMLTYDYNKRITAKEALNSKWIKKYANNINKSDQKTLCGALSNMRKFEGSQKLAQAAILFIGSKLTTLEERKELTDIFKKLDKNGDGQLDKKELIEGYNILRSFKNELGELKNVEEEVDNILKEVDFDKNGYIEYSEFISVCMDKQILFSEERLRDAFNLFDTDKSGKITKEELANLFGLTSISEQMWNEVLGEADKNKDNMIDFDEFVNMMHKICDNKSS

[6] = biological target: Plasmodium falciparum protein kinase 6 (PK6, PF3D7_1337100) (UniProt Q8IDW1); experiment: PfPK6 kinase inhibitors, biochemical, TCAMS library (AID 1159586); settings: recombinant PfPK6, Kinase-Glo ATP depletion luminescence
Plasmodium falciparum protein kinase 6 (PK6, PF3D7_1337100), sequence (Q8IDW1 1-305): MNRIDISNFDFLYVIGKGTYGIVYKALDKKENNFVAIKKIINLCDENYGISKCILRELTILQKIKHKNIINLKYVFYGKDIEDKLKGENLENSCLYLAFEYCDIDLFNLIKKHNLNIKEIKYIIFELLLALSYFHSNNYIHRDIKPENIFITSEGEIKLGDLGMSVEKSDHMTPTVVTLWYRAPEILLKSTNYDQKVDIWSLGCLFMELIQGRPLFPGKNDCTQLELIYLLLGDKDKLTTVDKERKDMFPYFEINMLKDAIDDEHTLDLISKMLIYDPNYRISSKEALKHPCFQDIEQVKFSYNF

[7] = biological target: Protein kinase 7 (PK7), Plasmodium falciparum 3D7 (PF3D7_0213400) (UniProt Q7YTF7); experiment: inhibition of Plasmodium PK7 catalytic activity – biochemical, TCAMS antimalarial set, Kinase-Glo luminescence (AID 1159587); settings: recombinant PfPK7, Kinase-Glo ATP depletion luminescence
Protein kinase 7 (PK7), Plasmodium falciparum 3D7 (PF3D7_0213400), sequence (Q7YTF7 1-343): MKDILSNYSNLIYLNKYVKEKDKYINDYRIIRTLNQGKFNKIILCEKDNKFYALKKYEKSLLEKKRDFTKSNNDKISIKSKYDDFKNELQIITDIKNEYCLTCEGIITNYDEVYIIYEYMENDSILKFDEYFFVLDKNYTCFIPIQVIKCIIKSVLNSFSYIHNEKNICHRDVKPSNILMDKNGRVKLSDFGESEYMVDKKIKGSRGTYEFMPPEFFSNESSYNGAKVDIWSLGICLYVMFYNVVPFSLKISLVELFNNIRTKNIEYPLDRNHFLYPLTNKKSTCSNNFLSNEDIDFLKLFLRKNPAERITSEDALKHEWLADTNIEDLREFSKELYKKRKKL

[8] = biological target: Calcium-dependent protein kinase 4 (Plasmodium falciparum (isolate 3D7)) (UniProt Q8IBS5); experiment: PfCDPK4 kinase inhibitors, biochemical, TCAMS library (AID 1159588; cut-off not given, nearly all actives have IC50 up to about 0.91 µM); settings: recombinant PfCDPK4, Kinase-Glo ATP depletion luminescence
Calcium-dependent protein kinase 4 (Plasmodium falciparum (isolate 3D7)), sequence (Q8IBS5 whole entry, looked up): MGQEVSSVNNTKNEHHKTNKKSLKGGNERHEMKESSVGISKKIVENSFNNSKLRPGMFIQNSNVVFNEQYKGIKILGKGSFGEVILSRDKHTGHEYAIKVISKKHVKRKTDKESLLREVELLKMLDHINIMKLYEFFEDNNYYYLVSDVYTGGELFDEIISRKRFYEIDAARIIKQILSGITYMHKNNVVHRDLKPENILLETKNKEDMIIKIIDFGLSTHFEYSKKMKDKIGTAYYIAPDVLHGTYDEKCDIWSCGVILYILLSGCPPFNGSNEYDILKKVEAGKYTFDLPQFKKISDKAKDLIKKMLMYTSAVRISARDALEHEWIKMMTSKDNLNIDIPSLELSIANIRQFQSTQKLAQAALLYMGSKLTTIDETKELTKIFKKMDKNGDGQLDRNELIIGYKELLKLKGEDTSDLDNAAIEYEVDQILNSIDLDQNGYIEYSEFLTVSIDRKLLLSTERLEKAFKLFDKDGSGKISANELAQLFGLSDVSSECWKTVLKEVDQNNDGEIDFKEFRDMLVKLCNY

| SMILES | growth inhibition [1] | inhibition [2] | inhibition [3] [%] | growth inhibition [4] | outcome [5] | outcome [6] | outcome [7] | outcome [8] |
| --- | --- | --- | --- | --- | --- | --- | --- | --- |
| CCN(CC)CCCN(C(=O)Nc1c(Cl)cncc1Cl)c1nc(-c2ccc(F)cc2)cs1 | 93% (active) | 37% | -5 | 101% (active) | inactive | inactive | inactive | inactive |
| CC(=O)Nc1cccc(C(=O)Nc2cccc(-c3ccc(-c4nc5c(C)cccc5[nH]4)cc3)c2)c1 | 12% | 29% | -1 | 95% (active) | inactive | inactive | inactive | inactive |
| COc1ccc2ccccc2c1CNCCCCCCNCc1c(OC)ccc2ccccc12 | 35% | 99% (active) | -2 | 101% (active) | inactive | inactive | inactive | inactive |
| Nc1ncc(-c2ccc(NC(=O)Nc3cc(C(F)(F)F)ccc3F)cc2)c(N)n1 | 21% | 96% (active) | -5 | 99% (active) | inactive | inactive | inactive | inactive |
| O=C(/C=C/c1ccc(Cl)c(Cl)c1)NCCCCCN1CCC(NC(=O)c2ccc(F)cc2F)CC1 | 11% | 17% | -3 | 96% (active) | inactive | inactive | inactive | inactive |
| CC(C)C[C@H](NC(=O)c1ccc(OCCN2CCOCC2)cc1)C(=O)N[C@H](/C=N/NC(=O)OC(C)(C)C)CCc1ccccc1 | 87% (active) | 8% | -4 | 96% (active) | inactive | inactive | inactive | inactive |
| CCCCCCCN1CC[C@@H](CCCc2ccnc3ccc(OCCCCNC(N)=O)cc23)[C@@H](CC)C1 | 18% | 41% | -3 | 93% (active) | inactive | inactive | inactive | inactive |
| Nc1nc(N)c2cc(C#Cc3ccc(-c4ccccc4)cc3)ccc2n1 | 3% | 20% | 0 | 94% (active) | inactive | inactive | inactive | inactive |
| O=C(NCCN1CCCC1)c1cccc(-c2ccc(-c3nc4ccccc4[nH]3)s2)c1 | 13% | 27% | 4 | 96% (active) | inactive | inactive | inactive | inactive |
| Nc1ncc(-c2ccsc2)c2ccc(-c3ccc4cn[nH]c4c3)cc12 | 41% | 18% | 6 | 95% (active) | inactive | inactive | inactive | inactive |
| Cc1cc(N[C@@H](Cc2ccccc2)C(=O)NCCc2ccccc2)nc(NCc2ccccc2C)n1 | 85% (active) | 37% | -2 | 99% (active) | inactive | inactive | inactive | inactive |
| COc1c(O)cc2oc(-c3ccc(O)cc3)cc(=O)c2c1O | 0% | 6% | -1 | 96% (active) | inactive | inactive | inactive | inactive |
| N#Cc1cnc2cc(-c3cnc(CNCCN4CCOCC4)s3)ccc2c1Nc1ccc(Oc2ccccc2)cc1 | 83% (active) | 30% | 2 | 97% (active) | inactive | inactive | inactive | inactive |
| CCOC(=O)c1c(NC(=O)c2ccccc2)sc2c(O)c(CN(CC)CC)ccc12 | 100% (active) | 9% | 4 | 100% (active) | inactive | inactive | inactive | inactive |
| COc1cc(Nc2ncc3c(C)nc(-c4cc5ccccc5[nH]4)n3n2)cc(OC)c1OC | 65% (active) | 19% | 7 | 91% (active) | inactive | inactive | inactive | inactive |
| N#Cc1ccc(Sc2nnc(-c3ccccc3Cl)n2CC2CCCCC2)cc1[N+](=O)[O-] | 34% | 30% | 1 | 85% (active) | inactive | inactive | inactive | inactive |
| Cc1cc(C)nc(-n2[nH]c(C)c(Cc3ccc(C(C)(C)C)cc3)c2=O)n1 | 61% (active) | -9% | -1 | 88% (active) | inactive | inactive | inactive | inactive |
| CCOc1ccc(OCCCON2C(N)=NC(N)=NC2(C)C)cc1 | 94% (active) | 63% (active) | -9 | 97% (active) | inactive | inactive | inactive | inactive |
| O=C(CCc1cnc[nH]1)Nc1cccc(-c2ccc(-c3nc4ccc(F)cc4[nH]3)s2)c1 | 69% (active) | 17% | -3 | 101% (active) | inactive | inactive | inactive | inactive |
| N=C(N)c1ccc(NCc2cccc(C(=O)O)c2)cc1 | 79% (active) | 7% | -2 | 84% (active) | inactive | inactive | inactive | inactive |
